Screens deposited in PubChem by National Center for Advancing Translational Sciences (NCATS).
Rows were chosen to be rich in hits. Some 5.4% of all compounds tested hit in one or more screens of this group.
FMDV antiviral: blocks foot and mouth disease virus | FMDV antiviral cell-based qHTS | 1.2% of 410,000 active | Potency, µM (highest dose often 57.9 µM), hits mostly inhibitors; calls by dose curve; tested in HEK293T cells; also: read-out not given here; nearly all actives have a fitted effect of over 45% in size
Sm TGR inh: S. mansoni TGR enzyme inhibition; AID 485364; 3% of 360,000 active; Q962Y6; Potency, µM (titrated, usually from 114 µM), hits mostly inhibitors; purified TGR, DTNB reduction, TNB absorbance 405 nm; active = well fitted inhibition curve with a large enough effect; inconclusive = small, poorly fitted or top-dose-only effect; inactive = no such curve, though single readings can be large or run the other way; also: nearly all actives have a fitted effect of over 60% in size
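First, TGR (20 nM dispensed) and NADPH were mixed with compound. Second, a 15 min room-temperature incubation followed. Third, further NADPH and then DTNB were added to start the reaction. Finally, TNB absorbance was monitored kinetically.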
Marburg entry inh: Marburg virus entry inhibition | Marburg virus pseudotyped entry inhibition, cell reporter | Potency, µM (highest dose often 37.8 µM), usual class: inhibitors | 1.8% of 300,000 active | AID 540276; calls by dose curve; tested in HEK293 cells
Vaccinia Venus: inhibitors of vaccinia virus (Venus reporter) | AID 720580 | Vaccinia virus Venus reporter expression, fluorescence | 0.46% of 330,000 active | Potency, µM (top dose mostly 36.5 µM), usual class: inhibitors; calls by dose curve; tested in A549 cells; also: nearly all actives have a fitted effect of over 30% in size
LASV entry inh: inhibitors of Lassa virus binding or cell entry; Lassa virus pseudotype entry inhibition, cell reporter; Potency, µM (doses to about 37.9 µM), most hits filed as inhibitors; 1.2% of 300,000 active; AID 540256; calls by dose curve; tested in HEK293 cells; also: nearly all actives have a fitted effect of over 50% in size
VACV mCherry inh: inhibitors of vaccinia virus infection (mCherry reporter signal); Vaccinia virus mCherry reporter infection, fluorescence; Potency, µM (titrated, usually from 36.5 µM), actives largely listed as inhibitors; 0.63% of 310,000 active; AID 720579; calls by dose curve; tested in A549 cells; also: nearly all actives have a fitted effect of over 35% in size
Numbers stand for hits; n = inactive; u = inconclusive; x = no result given; [ ] = remark or other dose.

SMILES	FMDV antiviral	Sm TGR inh	Marburg entry inh	Vaccinia Venus	LASV entry inh	VACV mCherry inh
O=c1c2cc(N3CCOCC3)ccc2[nH]c(=S)n1CCN1CCCC1	n	n	n	x	n	x
CCOC(=O)N1CCN(Cc2ccc3c(c2)CN(C(=O)c2ccc(C#CC(C)(C)O)o2)CCO3)CC1	u	x	x	n	x	n
CC(C)OC(=O)c1cn(-c2ccccc2)nc1-c1ccco1	u	5.01µM	n	n	n	n
COc1cccc(NC(=O)c2oc3ccc(S(=O)(=O)N4CCC5(CC4)OCCO5)cc3c2C)c1	n	n	x	n	u	n
COc1cc(OC)cc(C(=O)NC(=S)NCCc2ccccc2)c1	n	10µM	n	x	n	x
Cc1cc(C)c(S(=O)(=O)Nc2cccc(-c3cn4ccccc4n3)c2)c(C)c1	n	n	x	n	u	n
COc1cccc(-c2nn(C)c3sc(C(=O)N4CCN(c5cccc(C(F)(F)F)c5)CC4)cc23)c1	n	n	n	n	n	n
Cc1cc(C)cc(OCCOc2cccc(C=C3C(=O)NC(=O)NC3=O)c2)c1	n	32µM	x	x	x	x
NC[C@@H]1O[C@H](c2ccccc2)Cc2c1ccc(O)c2O	n	x	n	x	n	x
Brc1ccc(CSc2nnc(-c3ccccn3)n2Cc2ccco2)cc1	u	40µM	u	n	n	n
CCCCc1nn2c(=O)cc(COC(=O)c3cccc(Cl)c3)nc2s1	n	n	x	n	n	n
COCCN(CCOC)Cc1c(O)ccc2c1O/C(=C\c1ccco1)C2=O	n	3.55µM	n	n	n	n
CCc1noc(C)c1C(=O)OCC(=O)Nc1nc(-c2ccc(F)c(F)c2)cs1	14µM	n	u	n	u	n
CCc1ccc(NC(=S)NC2CC3CCCC(C2)N3Cc2ccccc2)cc1 (stereo not drawn)	n	x	10.3µM	x	u	x
Fc1ccc(C2c3[nH]c4ccccc4c3CCN2Cc2cccn2-c2ncccn2)cc1 (stereo not drawn)	n	n	u	n	u	4.5µM
Clc1ccc(CSc2nnc(-c3ccccn3)n2Cc2ccco2)cc1Cl	n	x	x	n	x	n
CCCC(=O)NC(c1ccc(N(C)C)cc1)c1ccc2cccnc2c1O (stereo not drawn)	n	n	u	u	u	u
CCc1cc2c(=O)n(Cc3ccco3)c(SCC(=O)N(C)C3CCS(=O)(=O)C3)nc2s1 (stereo not drawn)	n	32µM	n	n	u	n
CC(CCc1ccc(O)cc1)NCCC(c1ccccc1)c1ccccc1 (stereo not drawn)	n	n	7.1µM	n	u	u
N#CC1=C(N)Oc2cc(O)ccc2C1c1ccc2c(c1)OCO2 (stereo not drawn)	n	x	n	n	n	u
Oc1ccc(/C=C/c2ccc3ccccc3n2)cc1	n	n	x	n	x	u
Cc1nc(NCC2CC2)c2nnn(Cc3ccccc3)c2n1	n	n	u	n	n	n
CCc1cccc(C)c1NC(=O)CCS(=O)(=O)c1ccc2c(c1)oc(=O)n2C	n	25µM	x	n	n	n
O=C(/C=C/c1ccccn1)c1cc(Cl)cc(Cl)c1O	n	40µM	x	n	x	n
CC(=O)/C=C/c1ccc2c(c1)S(=O)(=O)N(C1CCCC1)[C@H]2CC(C)=O	x	x	x	n	x	n
SMILES	FMDV antiviral	Sm TGR inh	Marburg entry inh	Vaccinia Venus	LASV entry inh	VACV mCherry inh
C=CCSC(=S)NC1CCS(=O)(=O)C1 (stereo not drawn)	13µM	n	u	n	n	n
C=CCC[C@H](Cc1ccc(F)cc1)C(=O)OC[C@H](Cc1c[nH]c2ccccc12)NC(=O)[C@@H](CC=C)CC(=O)N[C@H](CO)Cc1ccccc1	u	x	x	11.2µM	x	n
O=C(CCn1nnnc1CN1CCOCC1)N1CCC(c2ccccc2F)C1 (stereo not drawn)	n	25µM	n	n	n	n
COc1ccc(CN2C=C3C(=O)C(C)(OC(=O)C4CCCC4)C(=O)C=C3C=C2c2ccsc2)cc1 (stereo not drawn)	n	n	u	n	x	n
CSc1ccccc1C(=O)Nc1nc2ccccc2[nH]1	n	n	u	n	u	n
CCc1nn(C(C)C(=O)NCCN2CCN(c3cccc(C)c3C)CC2)c(=O)c2cc3occc3n12 (stereo not drawn)	28.2µM	n	u	n	n	x
COc1cc2c(cc1OC)[C@@H]1C(=O)c3ccc4c(c3O[C@@H]1CO2)C[C@H](C(C)C)O4	u	n	7.1µM	n	u	n
COc1ccc(C(=O)NNC(=O)C2CCCN(C3CC(=O)N(c4ccccc4)C3=O)C2)cc1 (stereo not drawn)	n	45µM	x	x	x	x
C=CCSc1nnc(C2CCCN(Cc3ccccc3O)C2)n1C (stereo not drawn)	n	x	x	n	x	n
CCC(C)S(=O)(=O)c1oc(-c2cccs2)nc1S(=O)(=O)c1ccccc1 (stereo not drawn)	28.2µM	0.708µM	u	n[7.34 µM]	u	n[7.34 µM]
N=C(N)SCc1ncccc1O	n	11.2µM	x	x	x	x
Cc1ccnc(Nc2nc(-c3sc(C)nc3C)cs2)c1	n	x	5.6µM	u	n	3.5µM
CCC(Sc1ncc(S(=O)(=O)c2ccc(Cl)cc2)c(=O)[nH]1)C(=O)Nc1ccc(OC)cc1 (stereo not drawn)	n	n	n	n	x	n
N#CC1=C(N)Oc2cc(N)ccc2C1c1cccc(F)c1 (stereo not drawn)	n	n	u	n	n	u
Cc1ccc(CN2CCC(c3nc4ccc(Cl)cc4[nH]3)CC2)cc1	x	n	4.1µM	u	u	n
O=C(CCCn1nnnc1CN1CCOCC1)N1CCC(c2ccccc2Cl)C1 (stereo not drawn)	n	u	x	x	x	x
COc1cc(-c2cc(OC)c3c(C)oc(C)c3c(=O)c2)ccc1OC(=O)c1cccc(Cl)c1	u	n	n	n	n	n
Cc1ccc(NC(=O)Cn2nc(C)n3cccc3c2=O)c(C)c1	n	n	u	n[7.34 µM]	n	n[7.34 µM]
Cc1ccc(S(=O)(=O)N2CCC(n3c(C)nc4cccnc43)CC2)c(C)c1	u	n	x	n	u	n
Cc1cc(Cl)ccc1OCC(=O)N(Cc1ccc(N(C)C)cc1)CC1CCCO1 (stereo not drawn)	u	n	u	n	u	n
CCCNC(=O)C1CC2Cn3c(nc4ccccc43)C2N1C (stereo not drawn)	n	39.8µM	x	n	x	n
COc1ccc(S(=O)(=O)N2N=C(c3ccc(NS(C)(=O)=O)cc3)CC2c2ccco2)cc1 (stereo not drawn)	n	14.1µM	n	x	0.651µM	x
CCC(=O)Nc1cccc(NC(=S)NC(=O)c2ccc(C)cc2)c1	n	x	x	n	x	n
CC(=O)c1cccc(Nc2nc(-c3sc(C)nc3C)cs2)c1	u	n	u	u	u	n
COc1ccc(C(=O)Nc2ccccc2C(=O)NCc2cccnc2)cc1OC	n	n	n	n	n	n
SMILES	FMDV antiviral	Sm TGR inh	Marburg entry inh	Vaccinia Venus	LASV entry inh	VACV mCherry inh
COc1ccc(N(CC(=O)NCCc2ccc(C)cc2)S(=O)(=O)c2c(C)nn(C)c2C)cc1	n	n	n	n	n	n
CC(C)(C)OC(=O)N1CCC(c2c(C(=O)N3CCCCC3)cnn2-c2ccccc2Cl)CC1	n	n	x	n	u	n
CC[C@@]1(O)C(=O)OCc2c1cc1n(c2=O)Cc2cc3ccccc3nc2-1	n	n	0.0251µM	u	u	u
Cc1ccc(N=Nc2ccc(O)cc2)c(Br)c1	n	n	u	n	10µM	n
CC(C)(C)c1ccc(OCCC(=O)Nc2cccc(S(=O)(=O)N3CCOCC3)c2)cc1	25µM	n	u	n	u	n
COc1cccc(NC(=O)C2CCCN(c3ncnc4onc(C)c34)C2)c1 (stereo not drawn)	u	n	x	n	u	n
